# The whole screen tested about 190,000 compounds, of which about 1,300 (0.68%) were called active. The full list was thinned out, with actives kept by preference. Values without a mark were called inactive. Cut-off read from the data, not from the text of the source: active = inhibition above about 50%; inactive = the rest.
# Target: Mannose-6-phosphate isomerase (Homo sapiens) (UniProt P34949)
# Assay: MPI inhibition at elevated mannose 6-phosphate – biochemical, fluorescence intensity, high mannose 6-phosphate, primary screen (AID 1220)
# Conditions: recombinant PMI enzyme, coupled fluorescence intensity; at 20 µM; stronger effect = higher value
# Chain of Mannose-6-phosphate isomerase (Homo sapiens) (P34949 whole entry, looked up): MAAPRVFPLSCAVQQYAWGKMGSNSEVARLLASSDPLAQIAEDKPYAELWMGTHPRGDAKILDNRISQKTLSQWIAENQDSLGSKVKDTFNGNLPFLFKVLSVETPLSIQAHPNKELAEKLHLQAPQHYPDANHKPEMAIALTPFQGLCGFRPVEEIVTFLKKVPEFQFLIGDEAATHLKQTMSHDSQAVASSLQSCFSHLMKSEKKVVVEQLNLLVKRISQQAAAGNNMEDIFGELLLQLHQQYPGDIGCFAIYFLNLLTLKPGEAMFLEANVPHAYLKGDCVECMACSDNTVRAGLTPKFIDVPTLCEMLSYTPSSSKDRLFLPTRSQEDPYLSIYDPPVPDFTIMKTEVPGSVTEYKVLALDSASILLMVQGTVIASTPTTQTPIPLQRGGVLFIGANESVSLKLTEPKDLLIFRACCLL
row,SMILES,inhibition
1,O=C1OC(Nc2ncccn2)c2ccccc21 (stereo unspecified),5.1%
2,O=C(NCc1ccccc1)NC1CCCCC1,5.5%
3,CCOc1cccc(N(C(=O)C2COc3ccccc3O2)C(C(=O)NC2CCCCC2)c2ccc(O)cc2)c1 (stereo unspecified),-4.1%
4,COc1ccc(N(C)S(=O)(=O)c2cccc(C(=O)NCC3CCCO3)c2)cc1 (stereo unspecified),-3.8%
5,CC(C)(C)c1cc(N)n(-c2ccc(C(=O)O)cc2)n1,52.8% (active)
6,Cc1ccc2cc(C#N)c(N3CCCC3)nc2c1C,-56.8%
7,C=CCn1c(COc2ccc(Cl)cc2)nnc1SCC(=O)NCC(=O)OCC,-3.6%
8,CSCCC(NC(=O)c1ccco1)C(=O)OCc1cc([N+](=O)[O-])cc2c1OCOC2 (stereo unspecified),5.4%
9,CN1CC(=O)N(CC(=O)N2CCC(Cc3ccccc3)CC2)C1=O,-3.5%
10,CN(C)CCCN1C(=O)c2cccc3c(Br)ccc(c23)C1=O,52% (active)
11,O=C(O)C1CN(c2nc(Cl)ccc2[N+](=O)[O-])C1,47.3%
12,Cc1ccc(CN2CCN(Cc3cnc(C)[nH]3)CC2CCO)cc1 (stereo unspecified),2%
13,Cc1ccc(N2C(=O)NC(NC(=O)C(C)(C)C)(C(F)(F)F)C2=O)cc1 (stereo unspecified),4.9%
14,Oc1ccc(N=Nc2c(O)ccc3ccccc23)cc1,20.8%
15,N#CC1=C(N)OC2=C(C(=O)CCC2)C12CCN(C(=O)OCc1ccccc1)CC2,-6.7%
16,S=C(Nc1ccc2c(c1)OCCO2)Nc1ccc2c(c1)OCO2,62.7% (active)
17,Nc1nc(NCCCN2CCOCC2)nc(Nc2ccc(F)cc2)c1[N+](=O)[O-],-6.1%
18,CC(C)N1C(=O)S/C(=C/c2ccc3c(c2)n(C)c(=O)n3C)C1=O,7.6%
19,CC(c1ccco1)N(C(=O)c1ccc(C(F)(F)F)cc1)c1ccccn1 (stereo unspecified),8.9%
20,CC1CC1C(=O)OCC(=O)NCc1ccc(Cl)cc1Cl (stereo unspecified),-7.7%
21,CCN(CC)c1ccc(/C=N/NC(=S)NC)c(O)c1,21.9%
22,Cc1ccc(/C=C/C(=O)c2ccccc2)cc1,11.2%

row,SMILES,inhibition
1,Cc1cc(NC(=O)C23CC4CC(C2)CC(n2cnc([N+](=O)[O-])n2)(C4)C3)no1,11.1%
2,CCOc1cc(N2CCOCC2)c(OCC)cc1NC(=O)c1ccc(=O)n(Cc2ccccc2)n1,7.5%
3,O=C(NC1CCCCC1)C(c1ccccc1)N(C(=O)c1cccs1)c1ccc2c(c1)OCO2 (stereo unspecified),-2.5%
4,O=C(NCC(F)(F)F)Nc1ccccn1,-4.8%
5,CCOC(=O)N1CCC(N2C(=O)c3ccccc3C2Nc2cc(Cl)c(OC)cc2OC)CC1 (stereo unspecified),21.3%
6,O=C1CNC(=S)N1c1nc(-c2ccccc2)cs1,0.9%
7,Cc1ccc2c(c1)N(CC(=O)N1CCN(c3nc4ccccc4s3)CC1)C(=O)C(C)O2 (stereo unspecified),0.6%
8,CCOC1(NC(=O)c2ccccc2)C(C)=CC(=O)C=C1C,49.2%
9,Clc1cc(Cl)cc(C2=NCCC(c3ccccc3)O2)c1 (stereo unspecified),15.6%
10,O=C(Cn1cnc2sc(-c3ccccc3)cc2c1=O)NCc1ccccc1,-8.4%
11,Cc1c(Cl)c([N+](=O)[O-])nn1CC(=O)Nc1ccc2c(c1)OCO2,-4.5%
12,CCOC(=O)N1CCN(C(=O)Nc2ccc3nccnc3c2)CC1,55.1% (active)
13,CCS(=O)(=O)c1ccc(-c2csc(-c3ccccc3Cl)n2)c(Cl)c1Cl,5.5%
14,COc1ccc(-n2c(C)c3c(OC)cccc(=O)c3c2C)cc1,46.4%
15,CC1CN(C2=Nc3cccc4cccc2c34)CC(C)O1 (stereo unspecified),59.2% (active)
16,CC(=O)N=Cc1c(C)c(C#N)c(=O)n(C)c1O,53% (active)
17,COc1ccccc1C(=O)Nc1ccccc1SC,10.6%
18,Cc1ccc(Cl)cc1NC(=O)C[n+]1ccc(Cc2ccc([N+](=O)[O-])cc2)cc1,55.3% (active)
19,CCOc1ncccc1C(=O)OCC(=O)c1cc(C)n(Cc2ccco2)c1C,12.1%
20,COCCn1c(=O)[nH]c2cc(C(=O)NCCCN3CCN(c4ccc(F)cc4)CC3)ccc2c1=O,-12.2%
21,COCCN1CC(=O)N(c2cccc(C)c2C)C(c2ccc(Cl)cc2)C1=O (stereo unspecified),-1.2%
22,COc1cc(C=Nc2cccc(C)c2)c(O)c([N+](=O)[O-])c1,34%

row,SMILES,inhibition
1,Nc1c(S(=O)(=O)c2ccccc2)c2nc3ccccc3nc2n1C1CC1,0.4%
2,CCCCN(CCCC)C(=S)NC(=O)c1ccccc1Cl,7.7%
3,Clc1ccc(C2NCCc3sccc32)cc1 (stereo unspecified),10.9%
4,Cc1ccc(N2C(N)=C(C#N)C(c3cccnc3)C3=C2CCCC3=O)cc1 (stereo unspecified),47.7%
5,O=c1cc(O)c2sc(Nc3ccc(F)c(Cl)c3)nc2[nH]1,57.5% (active)
6,COc1ccc2c(c1)CC/C(=C\C=C\c1ccccc1)C2=O,52.8% (active)
7,CC1Cc2nc(SCC(=O)N3CCCC3)n(C)c(=O)c2S1 (stereo unspecified),9.6%
8,O=C(Cc1ccccc1)N/N=C/c1cccs1,4.5%
9,Cc1ccc(Nc2nc(-c3c(C)nc4ncccn34)cs2)cc1,18.6%
10,CCOC(=O)Cc1csc(NC(=O)c2csc3c2CCCC3)n1,2%
11,CC(C)(C)NC(=O)NC(=O)COC(=O)c1cccc(F)c1,10.3%
12,CCC(NC(C)C)C(O)c1ccc(O)c2[nH]c(=O)ccc12 (stereo unspecified),11.5%
13,O=C(Nc1ccc(N2CCOCC2)c2nonc12)C1CCCC1,44.8%
14,O=C(NNc1cc(N2CCOCC2)nc(N2CCOCC2)n1)c1ccc([N+](=O)[O-])cc1,56.3% (active)
15,CC1CCN(c2c(NCC3CCC(C(=O)NCCc4ccccc4)CC3)c(=O)c2=O)CC1 (stereo unspecified),1.2%
16,Cc1ccc(N/C=C2\CCCCC2=O)c(C)c1,-0.6%
17,O=C(NCc1ccncc1)C1=NN(c2ccccc2)C(=O)CC1,-91.4%
18,Cc1c(C(=O)OC2CCCC2)[nH]c2c1C(=O)CC(c1ccco1)C2 (stereo unspecified),23.1%
19,Cc1cc2nnc(SC3CCCCN(C(=O)c4ccc(F)cc4)C3=O)n2c2ccccc12 (stereo unspecified),3%
20,Cc1cc(C)c2nc(N)sc2c1,7.6%
21,O=C1C=CC2C(c3ccc4c(c3)OCO4)CC1N2Cc1ccccc1 (stereo unspecified),63.6% (active)
22,COc1ccc(/C=C(\C#N)C(=O)NCCc2ccccc2)cc1OCc1ccccc1,-4.6%

# Source: PubChem BioAssay AID1220 (Sanford-Burnham Center for Chemical Genomics, 2008)
